High-throughput results: PubChem BioAssay, The Scripps Research Institute Molecular Screening Center
GPR151 activ – activators of human GPR151, primary screen, cell-based, PathHunter beta-arrestin, luminescence | activation, % at 11.2 µM | G-protein coupled receptor 151 (Homo sapiens), Q8TDV0 | 650,000 compounds, 1% hits | PathHunter beta-arrestin GPR151 cells; in the data active = activation above about 4.9%;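 also: 0% = median of compound wells and 100% = cells with positive control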
FBW7 act – FBW7 E3 ligase activators, primary screen, biochemical, AlphaScreen, human; F-box/WD repeat-containing protein 7 (Homo sapiens), Q969H0; AlphaScreen FBW7–phospho-cyclin E peptide binding, activator screen; normalized activity (activation), % at 26.1 µM; 650,000 compounds, 0.13% hits; in the data active = normalized activity above about 1.9%;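 also: purified mutant Fbw7 with reduced substrate affinity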
TEAD-YAP block – TEAD-YAP interaction inhibition, primary screen, TEAD-YAP interaction inhibitor project, luminescence, HEK-TIYL cells; inhibition, % at 9.12 µM; AID 1259422, 2018; 640,000 compounds, 1.4% hits; TEAD-Gal4/YAP UAS-luciferase luminescence; in the data active = inhibition above about 32%;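 also: 0% = median of test compound wells and 100% = reference inhibitor wells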
MITF inh – MITF inhibitors, primary screen, biochemical, AlphaScreen, human; Microphthalmia-associated transcription factor (Homo sapiens), O75030; AlphaScreen MITF homodimerization, bead proximity signal; inhibition, % at 2.6 µM; 650,000 compounds, 0.91% hits; AID 1259374, 2018; in the data active = inhibition above about 50%;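 also: 0% = vehicle wells with protein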
Target sequence (O75030 whole entry, looked up): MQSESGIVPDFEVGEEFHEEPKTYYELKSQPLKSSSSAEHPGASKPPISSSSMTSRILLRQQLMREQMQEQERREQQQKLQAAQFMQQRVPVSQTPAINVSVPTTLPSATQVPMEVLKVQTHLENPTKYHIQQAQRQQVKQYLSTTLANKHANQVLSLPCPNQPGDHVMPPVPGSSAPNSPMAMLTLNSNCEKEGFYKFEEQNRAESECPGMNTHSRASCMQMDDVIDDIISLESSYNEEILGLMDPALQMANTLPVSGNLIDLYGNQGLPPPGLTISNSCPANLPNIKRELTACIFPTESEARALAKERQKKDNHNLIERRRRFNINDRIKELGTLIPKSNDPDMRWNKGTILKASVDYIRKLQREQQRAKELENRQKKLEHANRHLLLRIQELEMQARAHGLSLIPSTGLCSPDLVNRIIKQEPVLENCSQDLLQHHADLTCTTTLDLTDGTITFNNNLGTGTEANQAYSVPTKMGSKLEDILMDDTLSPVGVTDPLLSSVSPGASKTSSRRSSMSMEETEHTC
The depositor's hits bear a star. In the library only some 3.5% were active in any assay of this set; here they are far more common.

`CC(C)Oc1ccc(C(=O)Nc2nc(-c3ccc(F)cc3F)cs2)cc1` gave GPR151 activ -1, FBW7 act 0, TEAD-YAP block 38* and MITF inh -10.
CCCc1nc(-c2ccc(C(F)(F)F)cc2)no1 was read as GPR151 activ 0, FBW7 act 0, TEAD-YAP block 0 and MITF inh -11.
COC(=O)c1cccc(NS(=O)(=O)c2ccc(C)cc2)c1 was read as GPR151 activ 0, FBW7 act 0, TEAD-YAP block 53* and MITF inh 6.
Screening C=C1c2ccc(C)cc2NC(=O)N1CC returned GPR151 activ 0, FBW7 act 0, TEAD-YAP block 7 and MITF inh -17.
O=C(CCc1ccccc1)Nc1ncc(Cc2ccccc2)s1 was read as GPR151 activ -1, FBW7 act 0, TEAD-YAP block 49* and MITF inh 8.
`Cc1c2c(=O)n(-c3nc4ccccc4s3)[nH]c2cc(=O)n1Cc1ccccc1` gave GPR151 activ 1, FBW7 act 0, TEAD-YAP block -3 and MITF inh 71*.
Cc1ccc(CCNC(=O)C2CC(=O)N(C3CCCCCCC3)C2)cc1 (stereo unspecified) was read as GPR151 activ -1, FBW7 act 0, TEAD-YAP block -6 and MITF inh 10.
Nc1ccc(Oc2ccc3c(c2)C(=O)N(CCO)C3=O)cc1 was read as GPR151 activ -1, FBW7 act 0, TEAD-YAP block 42* and MITF inh -1.
`Cc1ccccc1OCC(=O)Nc1nccs1` gave GPR151 activ -10, FBW7 act 0, TEAD-YAP block 50* and MITF inh 3.
CC(Oc1cccc(Cl)c1)C(=O)Nc1c(C#N)cnn1-c1ccccc1 (stereo unspecified) was read as GPR151 activ 2, FBW7 act 0, TEAD-YAP block -6 and MITF inh 7.
`O=C(CCCc1ccccc1)Nc1cc([N+](=O)[O-])ccc1F` gave GPR151 activ 1, FBW7 act 0, TEAD-YAP block 13 and MITF inh -4.
For C=CCNC(=O)c1cc(-c2ccc3c(c2)OCO3)on1 the results were GPR151 activ -1, FBW7 act 0, TEAD-YAP block -16 and MITF inh 0.
CC1CC(C)(C)N(C(=O)CNC2CCCC2)c2ccccc21 (stereo unspecified) was read as GPR151 activ -1, FBW7 act 0, TEAD-YAP block 6 and MITF inh 49.
`CC(O)c1ccc(N2Cc3ccccc3C2=O)cc1` (stereo unspecified) gave GPR151 activ -7, FBW7 act 0, TEAD-YAP block 56* and MITF inh -7.
CCOc1ccc2nc(NCCNC(=O)c3ccc(OC)cc3)c(C#N)cc2c1 was read as GPR151 activ 0, FBW7 act 0, TEAD-YAP block -2 and MITF inh 3.
Cn1c(=O)c2c(nc(Cl)n2Cc2c(F)cccc2Cl)n(C)c1=O was read as GPR151 activ 2, FBW7 act 0, TEAD-YAP block 1 and MITF inh 2.
O=C(/C=C/c1ccco1)NC(=S)Nc1ccccc1 was read as GPR151 activ 1, FBW7 act 0, TEAD-YAP block -12 and MITF inh 4.
Screening Nc1ccc(N2CCCCC2)cc1N1CCCCC1 returned GPR151 activ 0, FBW7 act -1, TEAD-YAP block 72* and MITF inh 39.
For COc1cccc(NC(=O)c2cc3cc4ccc(OC)cc4nc3o2)c1 the results were GPR151 activ 0, FBW7 act 1, TEAD-YAP block -56 and MITF inh -1.
For Cc1ccc(/C=N/NC(=O)CNc2ccccc2C)cc1 the results were GPR151 activ -1, FBW7 act 0, TEAD-YAP block 44* and MITF inh -15.
`O=C(Cc1ccccc1)N/N=C/c1ccc(O)c2ncccc12` gave GPR151 activ 1, FBW7 act 0, TEAD-YAP block 15 and MITF inh 98*.
Screening O=C(c1cc(-c2ccc(F)cc2)no1)N1CCN(c2ccccc2)CC1 returned GPR151 activ 1, FBW7 act 0, TEAD-YAP block 8 and MITF inh 5.
For CCCCC(=O)Nc1sc2c(c1C(N)=O)CCN(C(=O)OCC)C2 the results were GPR151 activ -1, FBW7 act 0, TEAD-YAP block 50* and MITF inh 7.
`O=C(Nc1ccc(S(=O)(=O)Nc2ccc(F)cc2)cc1)c1ccccc1Br` gave GPR151 activ 0, FBW7 act 0, TEAD-YAP block 12 and MITF inh -15.
`Cc1ccc(S(=O)(=O)N2N=C(c3ccc(Br)cc3)CC2c2ccc(Br)cc2)cc1` (stereo unspecified) gave GPR151 activ 2, FBW7 act 0, TEAD-YAP block -2 and MITF inh 11.
For CNC(=O)c1ccccc1Nc1cc(NC(=O)Cc2cccc(F)c2)ncc1C(F)(F)F the results were GPR151 activ -2, FBW7 act 1, TEAD-YAP block 72* and MITF inh -5.
`COc1cc(CN2CCCC2)cc(OC)c1OC` gave GPR151 activ -1, FBW7 act 0, TEAD-YAP block 2 and MITF inh -1.
Screening COc1c(O)ccc(/C=N/NC(=O)COc2ccccc2C)c1[N+](=O)[O-] returned GPR151 activ 3, FBW7 act 0, TEAD-YAP block -8 and MITF inh -5.
For COC(CNC(=O)c1ccc2c(c1)N=C(C)c1c(C)ccc(C)c1S2)OC the results were GPR151 activ -1, FBW7 act 0, TEAD-YAP block 58* and MITF inh 1.
`C(=N\Nc1nn[nH]n1)/c1ccc(N2CCOCC2)cc1` gave GPR151 activ 0, FBW7 act 0, TEAD-YAP block -5 and MITF inh 58*.
Screening Cc1cc(C)c(S(=O)(=O)NCc2ccncc2)c(C)c1 returned GPR151 activ 0, FBW7 act 0, TEAD-YAP block 46* and MITF inh -6.
COC(=O)C1=C(C)NC2=C(C(=O)CC(c3cccs3)C2)C1c1ccsc1 (stereo unspecified) was read as GPR151 activ -1, FBW7 act 1, TEAD-YAP block 33* and MITF inh 9.
For COc1cc(Nc2ccnc(NCc3ccc4c(c3)OCO4)n2)cc(OC)c1OC the results were GPR151 activ 1, FBW7 act 0, TEAD-YAP block 35* and MITF inh 2.
OC1CCCN(c2ncn(-c3ccc(Nc4nccc(-c5cc(F)cc(N6CCOCC6)c5)n4)cc3)n2)C1 (stereo unspecified) was read as GPR151 activ -2, FBW7 act 0, TEAD-YAP block 57* and MITF inh 14.
